From PubChem BioAssay AID1878 (Sanford-Burnham Center for Chemical Genomics, 2009)
The campaign covered roughly 1,000 compounds. About 200 (20%) were called active. Not all results are given here. Results with a measured potency or affinity are listed apart. Values without a mark were called inactive. Rule as the data show it: active = inhibition above about 55%; inactive = the rest.

biological target: Dual specificity protein phosphatase 3 (Homo sapiens) (UniProt P51452); test: VHR1 phosphatase inhibitors, biochemical (AID 1878); conditions: recombinant VHR phosphatase, fluorogenic substrate; at 13.3 µM; stronger effect = higher value
Sequence (P51452 whole entry, looked up): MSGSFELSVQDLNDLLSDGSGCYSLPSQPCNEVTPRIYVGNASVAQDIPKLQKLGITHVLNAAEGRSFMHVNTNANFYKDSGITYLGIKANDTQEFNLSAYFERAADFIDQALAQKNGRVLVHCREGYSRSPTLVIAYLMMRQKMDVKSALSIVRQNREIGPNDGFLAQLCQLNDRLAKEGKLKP

Compound | inhibition
COc1cccc(NC(=O)NCCN2CCCCC2)c1 | -15.8%
Cc1[nH][nH]c(=O)c1C(c1cc(Br)ccc1O)c1c(C)[nH][nH]c1=O | 3.3%
O=C(C1CCN(S(=O)(=O)c2cccs2)CC1)N1CCc2ccccc2C1 | -7.4%
CN(C(=O)COC(=O)c1cc(-c2ccco2)nc2ccccc12)C1CCS(=O)(=O)C1 (stereo unspecified) | 98.4% (active)
COc1cc(Cl)ccc1OCc1cc(C(=O)NCC(C)c2ccccc2)no1 (stereo unspecified) | 11.7%
Cc1ccc(NC(=O)C2CCN(S(=O)(=O)c3ccc4c(c3)NC(=O)CO4)CC2)cc1 | -0.8%
Cc1cc(C(=O)O)ccc1-c1ccc(/C=C2\SC(=O)N(CC(=O)Nc3ccc4c(c3)OCO4)C2=O)o1 | 96.8% (active)
O=C(Nc1ccc2nc3n(c(=O)c2c1)CCCC3)c1ccccc1F | -11.4%
CCC1CCCCN1CCCNC(=O)c1cn(C)c2ccc(S(=O)(=O)N3CCOCC3)cc2c1=O (stereo unspecified) | -9.8%
O=C(N/N=C/c1cccnc1)c1cccc(NC(=O)c2ccc(Cl)cc2)c1 | 92.9% (active)
O=C(CN1CCCCCC1)N/N=C/c1ccc2ccccc2c1 | -6.1%
O=C(NC(=S)Nc1ccc(CN2CCCCC2)cc1)c1cccc(OCc2ccccc2)c1 | -29.4%
O=C(O)CCCN1C(=O)c2ccccc2Sc2ncccc21 | 2.1%
Cc1cc(Cl)cc(Cl)c1OCCN1CCCC1 | -2.7%
COc1ccc(Cl)cc1-n1c(=S)sc2c(=O)n(-c3ccc(F)cc3)c(SCC(=O)O)nc21 | -3.3%
Cc1c(C(=O)N2CCCCC2)c(S(=O)(=O)N2CCN(c3ccc(F)cc3)CC2)c(C)n1C | -7%
O=C1CN(c2ccc(F)cc2)C(=S)N1c1ccccc1 | 4.8%
CCCCN1C(=O)/C(=C2\SC(N3CCOCC3)=NC2=O)c2ccccc21 | 1.9%
COc1cccc(CNC(=O)C2CCN(c3nn4c(=O)cc(C)nc4s3)CC2)c1 | -8.6%
COc1ccc(C)c(NC(=O)NCCc2cnc[nH]2)c1 | 7.6%
COc1ccc(-n2nc(C(=O)Nc3ccc(OC)c(OC)c3)c3c4ccccc4n(C)c3c2=O)cc1 | 94.9% (active)
CN(C)c1ccc(N2C(=NC(=O)C3CCCO3)SC3CS(=O)(=O)CC32)cc1 (stereo unspecified) | 10.7%
CCOC(=O)C1=C(N)Oc2ccc3ccccc3c2C1c1cccc(O)c1 (stereo unspecified) | -5.7%
Cc1cc(C)c(S(=O)(=O)Nc2ccc(N(C)C)cc2)c(C)c1-n1cnnn1 | -1.2%

Compound | inhibition
COc1cc(-c2c(NC(=O)c3ccco3)oc3ccccc3c2=O)cc(OC)c1OC | -9.9%
COCCn1c(SCC(=O)N2CCCC(C)C2)nnc1-c1ccco1 (stereo unspecified) | -3.4%
COc1ccc(S(=O)(=O)N2CCCOC2CNC(=O)C(=O)NC2CCCC2)cc1 (stereo unspecified) | -10.2%
O=C(Nc1ccc(C(=O)N2CCN(c3ccc(F)cc3)CC2)cc1)C1=CSCCO1 | 4.8%
COc1cccc(NC(=O)CCc2nc(-c3cccs3)no2)c1 | 11.2%
CN1CCCN(C(=O)c2cccc(Cl)c2)CC1 | -8.6%
COc1ccc(NC(=O)CN(C)S(=O)(=O)c2ccc3[nH]c(=O)oc3c2)cc1 | 12.6%
CC(C)c1cc(N=NC(N)=O)cc(C(C)C)c1O | 0.5%
O=C1CN(C(=O)c2ccccc2)C(c2ccccc2)c2cc(F)ccc2N1 (stereo unspecified) | -4.4%
C[C@@H]1NC(=O)N(c2ccc(F)cc2)C1=O | -6.6%
O=C(CN1CCN(c2ccc(O)cc2)CC1)N1CCc2ccccc21 | -16.5%
COc1ccc(OCC(=O)Nc2nc3c(s2)CCCC3)cc1 | 1.9%
O=C(c1ccc(NC2=NC3CS(=O)(=O)CC3S2)cc1)N(CCO)Cc1ccccc1 (stereo unspecified) | 0.9%
O=C1C(Cl)=C(N2CCOCC2)C(=O)N1c1ccccc1F | -7.3%
COc1ccccc1-c1nc2c3ccccc3nc(=S)n2[nH]1 | 7.9%
COc1cc(/C=N/Nc2ccc([N+](=O)[O-])cn2)cc(OC)c1O | -5.7%
Cc1cc(C)cc(NS(=O)(=O)c2ccc(-c3cnc(C4CC4)o3)cc2)c1 | 13%
Cc1cccc(NC(=O)CN2C(=O)S/C(=C\c3cccn3-c3cccc(C(=O)O)c3)C2=O)c1 | 75.6% (active)
Cc1ccc2cc(CN(CC3CCCO3)C(=O)c3cccs3)c(=O)[nH]c2c1 (stereo unspecified) | -11.2%
COCCCNC(=O)c1ccc(CS(=O)(=O)c2ccccc2OC)o1 | -5.7%
CCC1CCCCN1CCCNC(=O)CNC(=O)c1nn(-c2ccc(OC)c(Cl)c2)c(=O)c2ccccc12 (stereo unspecified) | -5.3%
Cc1nn(CC(=O)NCCCN2CCCCC2C)c(=O)c2cccn12 (stereo unspecified) | -5.4%
Cc1ccc(S(=O)(=O)N(C)CC(=O)OCC(=O)NC(=O)NC(C)C)cc1 | -21.6%
CCN1CCN(CCCNC(=O)CS(=O)(=O)Cc2nc(-c3ccccc3C)oc2C)CC1 | -9.5%

Compound | inhibition
O=S(=O)(NCCc1csc(-c2cccnc2)n1)c1ccc(F)cc1 | -3.7%
COCCN(C(=O)CCC(=O)Nc1nccs1)C(C(=O)NCCC(C)C)c1ccc(OC)cc1 (stereo unspecified) | -22%
CCOC(=O)C1=C(N)n2c(s/c(=C\c3ccncc3)c2=O)=C(C(=O)OCC)C1c1ccncc1 (stereo unspecified) | 39.4%
CN(Cc1ccccn1)C(=O)C1CCC(=O)N(CCc2ccc(Cl)cc2)C1 (stereo unspecified) | -11.4%
CN(C(=O)c1ccc(COc2ccccc2Cl)o1)c1ccccc1 | 15%
c1cncc(-c2nc(-c3ccc4c(c3)OCCO4)cs2)c1 | -10.9%
CCC1CCCCN1CCCNC(=O)c1ccc(CS(=O)(=O)c2ccccc2C)o1 (stereo unspecified) | -7.8%
CCOC(=O)c1ccc(S(=O)(=O)Nc2ccc(N3CCOCC3)cc2)cc1 | -9%
C=C(C)CCC(C)N1CCC(n2nccc2NC(=O)CCCc2ccccc2)CC1 (stereo unspecified) | -2.3%
COc1ccc(N(C(=O)CNC(=O)c2ccco2)C(C(=O)NC2CCCCC2)c2ccncc2)cc1 (stereo unspecified) | -11%
Cc1ccc(NC(=S)c2ccc3ccccc3n2)c(C)c1 | 5.5%
CSCC(C)N1CCC(N2CCC(C(=O)NCc3ccccn3)CC2)CC1 (stereo unspecified) | -9.9%
CCOC(=O)c1ccc(NC(=O)CCS(=O)(=O)Cc2ccccc2)cc1 | 11.4%
CC(=O)c1cccc(OCc2cc(C(=O)N3CC4C[C@@H]5CC3C[C@H](C4)C5)no2)c1 | 21.3%
CCCNC(=O)CN1C(=O)COc2ccc(S(=O)(=O)N3CC(C)CC(C)C3)cc21 (stereo unspecified) | 5%
Cc1ccc(Cn2c(N3CCNCC3)nc3c2c(=O)[nH]c(=O)n3C)cc1 | 3.7%
CCOC(=O)c1sc(=NC(=O)c2c(F)cccc2F)n(C)c1C | 26.7%
Cc1cccc(CC(=O)Nc2cccnc2)c1 | -5.3%
Cc1ccc(C(=O)Nc2ccccc2N2CCCC2)cc1 | 21%
CC(C)[C@H](NC(=O)C1CCN(S(=O)(=O)c2ccccc2)CC1)C(=O)NCc1ccccc1 | 12.2%
CCCCCC#CCC#CCC#CCC#CCCCC(=O)O | 94.6% (active)
Cc1csc(NC(=O)CCCC(=O)O)c1-c1nc2ccccc2s1 | 98.8% (active)
O=[N+]([O-])c1cccc2c([As](=O)(O)O)cccc12 | 0.9%
COc1ccc(NC2CCCN(C(=O)c3oc(C)cc3C)C2)cc1OC (stereo unspecified) | 1.1%

Compound | inhibition
CCn1cc(C(=O)N2CCCC(N3CCN(c4cccc(C(F)(F)F)c4)CC3)C2)cn1 (stereo unspecified) | -9%
CC(C)/C=C/CN1CCCC(N2CCN(c3cccc(Cl)c3)CC2)C1 (stereo unspecified) | -15%
Cc1ccccc1C1NC(=O)c2ccccc2O1 (stereo unspecified) | -14%
CSc1ccc(NC(=O)N2CCN(c3nc4ccccc4s3)CC2)cc1 | 5%
COCCNC(=O)Cn1nc(-c2ccc(C)cc2)c2ccccc2c1=O | 2.6%
C/C(=N\NC(=O)c1c(C)nc2ccccn12)c1ccccc1F | -12.4%
CN1CCC(N(C)S(=O)(=O)c2ccc(Cl)cc2)CC1 | -9.6%
Cc1ccc(CNS(=O)(=O)c2c(C)[nH]c(=O)[nH]c2=O)cc1 | -4.8%
O=C(CCC1CCN(Cc2ccc(Cl)cc2)CC1)NC1CC1 | -8.1%
Cc1ccccc1-c1nc(CS(=O)(=O)CC(=O)NC2CCCC2)c(C)o1 | 7.2%
O=C(NC(=S)Nc1ccccn1)c1ccc(-c2ccccc2)cc1 | 0.9%
COc1ccc(Cl)cc1NCCC(O)c1ccc(F)cc1 (stereo unspecified) | -9.5%
O=C(CCC(=O)c1ccc(Cl)cc1)NCc1ccccc1 | 3.5%
Cc1nn(C)c(C)c1CCC(=O)N1CCCC(N2CCN(c3ccc(F)cc3)CC2)C1 (stereo unspecified) | -3.3%
NC(=O)C(c1ccccc1)c1ccc(C(=O)c2ccccc2)cc1 (stereo unspecified) | -3.2%
CCOC(=O)NN=C1CCC(c2ccccc2)CC1 (stereo unspecified) | -4.2%
COc1ccc(C2NN=C(c3ccc(C)cc3)S2)cc1 (stereo unspecified) | -9.5%
O=C(Nc1cccc(-n2cnnn2)c1)c1ccc(Cl)cc1Cl | 3.8%
CC1=C(C(=O)Nc2cccc(C(=O)N3CCC(C(N)=O)CC3)c2)SCCO1 | 4.8%
COc1ccccc1N1CCN(C2CCCN(C(=O)CCC(=O)N(C)C)C2)CC1 (stereo unspecified) | -13.2%
O=[N+]([O-])CC(c1ccc(F)cc1)c1c[nH]c2ccccc12 (stereo unspecified) | -0.1%
O=C(Nc1ccc(N2CCCCC2)cc1)c1ccc([N+](=O)[O-])o1 | 14.3%
Cc1ccc(NC(=O)Cn2c(O)c(N=NC(N)=S)c3ccccc32)cc1 | 9.9%
O=C(NCc1ccccc1Cl)C1CCC(CNc2nc(=S)[nH]c3ccccc23)CC1 (stereo unspecified) | -7%
